Results taken from the supplement of paper PMC9262897, “Low-cost anti-mycobacterial drug discovery using engineered E. coli” (Nature Communications, 2022).
Structures can show the parent of a compound that is named as a salt. ± gives the standard deviation of the averaged measurements.

These compounds were tested on E. coli TESEC Alr+ wild-type control (assay: growth (OD600 after 10 h); higher = more growth (less inhibition)). Conditions: compound 0.1 mM; raw OD600 reference: median of DMSO wells 0.49, cell-free background 0.052.
Method: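 TESEC Mtb Alr E. coli (ΔaraC ΔtolC ΔentC Δalr ΔdadX, arabinose-inducible Mtb Alr) or the Alr+ wild-type control strain, grown in defined M9-fructose medium without D-alanine in 96-well plates with Prestwick library compounds at 0.1 mM and 1% DMSO. Low Alr induction is 0.1 µM arabinose and high induction is 10 mM arabinose.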

| SMILES | growth |
| --- | --- |
| O=C1NCCN1CCN1CCC(c2cn(-c3ccc(F)cc3)c3ccc(Cl)cc23)CC1 [Sertindole] | 0.0474 ± 0.001 |
| CCOc1ccc2c(c1)C(C)=CC(C)(C)N2 [Ethoxyquin] | 0.3809 ± 0.0031 |
| CC(=O)OCC(=O)[C@@]1(OC(C)=O)[C@@H](C)C[C@H]2[C@@H]3C[C@H](F)C4=CC(=O)C=C[C@]4(C)[C@@]3(F)[C@@H](O)C[C@@]21C [Diflorasone Diacetate] | 0.398 ± 0.015 |
| COc1ccc(NS(=O)(=O)c2ccc(N)cc2)nn1 [Sulfamethoxypyridazine] | 0.459 ± 0.011 |
| N/C(=N\C(=O)c1nc(Cl)c(N)nc1N)NCc1ccccc1 [Benzamil hydrochloride] | 0.502 ± 0.034 |
| CN1CCCN(C(c2ccccc2)c2ccc(Cl)cc2)CC1 (stereo not given) [Homochlorcyclizine dihydrochloride] | 0.498 ± 0.047 |
| CC[C@H]1OC(=O)[C@H](C)[C@@H](O[C@H]2C[C@@](C)(OC)[C@@H](O)[C@H](C)O2)[C@H](C)[C@@H](O[C@@H]2O[C@H](C)C[C@H](N(C)C)[C@H]2O)[C@](C)(O)C[C@@H](C)C(=O)[C@H](C)[C@@H](O)[C@]1(C)O [Erythromycin] | 0.0538 ± 0.0043 |
| Cn1c([N+](=O)[O-])cnc1COC(N)=O [Ronidazole] | 0.458 ± 0.0079 |
| CC(C)(C)NCC(O)c1cc(O)cc(O)c1 (stereo not given) [Terbutaline hemisulfate] | 0.504 ± 0.051 |
| C[C@@H]1CCC[C@H](C)N1NC(=O)c1ccc(Cl)c(S(N)(=O)=O)c1 [Clopamide] | 0.581 ± 0.048 |
| O=P(O)(O)C(O)(Cn1ccnc1)P(=O)(O)O [Zoledronic acid hydrate] | 0.596 ± 0.074 |
| CCN1C(=O)NC(c2ccccc2)C1=O (stereo not given) [Ethotoin] | 0.448 ± 0.012 |
| C#Cc1cccc(Nc2ncnc3cc(OCCOC)c(OCCOC)cc23)c1 [Erlotinib] | 0.436 ± 0.03 |
| CCC[C@H](N[C@@H](C)C(=O)N1[C@H](C(=O)O)C[C@@H]2CCCC[C@@H]21)C(=O)OCC [Perindopril] | 0.555 ± 0.1 |
| CCN(CCCc1ccccc1)CCCc1ccccc1 [Alverine citrate salt] | 0.48 ± 0.026 |
| COc1cc(C(=O)OCCCN2CCCN(CCCOC(=O)c3cc(OC)c(OC)c(OC)c3)CC2)cc(OC)c1OC [Dilazep dihydrochloride] | 0.416 ± 0.034 |
| COc1ccc(CCN(C)CCCC(C#N)(c2ccc(OC)c(OC)c2)C(C)C)cc1OC (stereo not given) [Verapamil hydrochloride] | 0.461 ± 0.022 |
| Nc1nc(NC2CC2)c2ncn([C@H]3C=C[C@@H](CO)C3)c2n1 [Abacavir Sulfate] | 0.612 ± 0.095 |
| C=C[C@H]1CN2CC[C@H]1C[C@@H]2[C@@H](O)c1ccnc2ccc(OC)cc12 [Quinidine hydrochloride monohydrate] | 0.483 ± 0.07 |
| CC1(C)O[C@@H]2[C@@H](CO[C@@]3(COS(N)(=O)=O)OC(C)(C)O[C@@H]23)O1 [Topiramate] | 0.541 ± 0.075 |

| SMILES | growth |
| --- | --- |
| Cc1ccc(/C(=C\CN2CCCC2)c2ccccn2)cc1 [Triprolidine hydrochloride] | 0.464 ± 0.026 |
| CCCCC1=NC2(CCCC2)C(=O)N1Cc1ccc(-c2ccccc2-c2nnn[nH]2)cc1 [Irbesartan] | 0.528 ± 0.12 |
| C=C1C(=O)O[C@H]2[C@H]1CC/C(C)=C/CC[C@@]1(C)O[C@@H]21 [Parthenolide] | 0.488 ± 0.038 |
| CC(COc1ccccc1)N(CCCl)Cc1ccccc1 (stereo not given) [Phenoxybenzamine hydrochloride] | 0.673 ± 0.025 |
| CC(C)(C)NC(=O)[C@@H]1C[C@@H]2CCCC[C@@H]2CN1C[C@@H](O)[C@H](Cc1ccccc1)NC(=O)[C@H](CC(N)=O)NC(=O)c1ccc2ccccc2n1 [Saquinavir mesylate] | 0.0807 ± 0.0042 |
| O=C1O[C@H]([C@@H](O)CO)C(O)=C1O [Ascorbic acid] | 0.483 ± 0.056 |
| CCCC(C(=O)OCCN(CC)CC)(c1ccccc1)c1ccccc1 [Proadifen hydrochloride] | 0.0545 ± 0.001 |
| Nc1nc(=O)[nH]cc1F [Flucytosine] | 0.57 ± 0.021 |
| c1ccc(-c2ccc(C(c3ccccc3)n3ccnc3)cc2)cc1 (stereo not given) [Bifonazole] | 0.0548 ± 0.0039 |
| CN(C)CCC=C1c2ccccc2COc2ccccc21 [Doxepin hydrochloride] | 0.472 ± 0.033 |
| O=C1CCc2ccc(OCCCCN3CCN(c4cccc(Cl)c4Cl)CC3)cc2N1 [Aripiprazole] | 0.418 ± 0.077 |
| O=C1Nc2ccc(Cl)cc2[C@@](C#CC2CC2)(C(F)(F)F)O1 [Efavirenz] | 0.047 ± 0.00044 |
| CCc1nc(N)nc(N)c1-c1ccc(Cl)cc1 [Pyrimethamine] | 0.5321 ± 0.0036 |
| C[C@H]1[C@H](NC(=O)/C(=N\OC(C)(C)C(=O)O)c2csc(N)n2)C(=O)N1S(=O)(=O)O [Aztreonam] | 0.385 ± 0.016 |
| CNCC(O)c1ccc(OC(=O)C(C)(C)C)c(OC(=O)C(C)(C)C)c1 (stereo not given) [Dipivefrin hydrochloride] | 0.394 ± 0.018 |
| CCOc1ccc(Cc2nccc3cc(OCC)c(OCC)cc23)cc1OCC [Ethaverine hydrochloride] | 0.377 ± 0.051 |
| CN1CCC(=C2c3ccccc3CCc3cccnc32)CC1 [Azatadine maleate] | 0.59 ± 0.059 |
| COc1cccc(N(C)C(=S)Oc2ccc3c(c2)CCCC3)n1 [Liranaftate] | 0.385 ± 0.0054 |
| NS(=O)(=O)c1cc2c(cc1Cl)NC(C(Cl)Cl)NS2(=O)=O (stereo not given) [Trichlormethiazide] | 0.631 ± 0.095 |
| CN(C)CCC(c1ccc(Br)cc1)c1ccccn1 (stereo not given) [Brompheniramine maleate] | 0.45 ± 0.043 |
